Unmarked numbers belong to inactive results.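 The calls were made as follows: active = mean tau seeding fluorescence area under 1% of vehicle, meaning inhibition above a set limit; inactive = the rest.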
The compounds below were run against Microtubule-associated protein tau (Homo sapiens) (UniProt P10636) (assay: blockers of AD brain-seeded tau fibril growth – biochemical, seed amplification, ThT fluorescence, primary screen (AID 2061166)). Settings: Recombinant tau seeded by AD brain, ThT fluorescence AUC; at 100 µM; hits give high values.
Microtubule-associated protein tau (Homo sapiens), sequence (P10636 whole entry, looked up): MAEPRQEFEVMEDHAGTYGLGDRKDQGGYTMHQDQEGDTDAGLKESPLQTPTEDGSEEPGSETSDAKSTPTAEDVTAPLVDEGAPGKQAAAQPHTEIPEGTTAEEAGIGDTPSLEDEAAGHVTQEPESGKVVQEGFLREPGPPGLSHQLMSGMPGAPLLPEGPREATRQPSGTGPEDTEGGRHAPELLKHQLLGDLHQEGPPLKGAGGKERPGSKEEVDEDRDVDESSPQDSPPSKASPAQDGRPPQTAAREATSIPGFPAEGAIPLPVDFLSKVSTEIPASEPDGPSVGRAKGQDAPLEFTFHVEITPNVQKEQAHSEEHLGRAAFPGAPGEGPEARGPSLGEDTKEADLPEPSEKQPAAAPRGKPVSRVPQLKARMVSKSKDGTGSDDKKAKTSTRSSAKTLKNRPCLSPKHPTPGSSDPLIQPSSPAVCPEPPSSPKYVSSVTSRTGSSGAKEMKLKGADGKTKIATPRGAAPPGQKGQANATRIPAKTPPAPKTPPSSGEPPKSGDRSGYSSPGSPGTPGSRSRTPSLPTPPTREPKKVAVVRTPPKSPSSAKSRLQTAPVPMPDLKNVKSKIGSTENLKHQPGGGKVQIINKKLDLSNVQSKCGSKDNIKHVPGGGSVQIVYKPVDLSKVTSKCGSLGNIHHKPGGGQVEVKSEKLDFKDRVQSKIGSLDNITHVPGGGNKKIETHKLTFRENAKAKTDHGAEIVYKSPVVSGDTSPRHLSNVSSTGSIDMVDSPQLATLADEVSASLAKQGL

Row | SMILES | inhibition
1 | Cc1c(N)c(=O)n(-c2ccccc2)n1C | 0.254%
2 | NC(=O)c1cn(Cc2c(F)cccc2F)nn1 | -11.5%
3 | CO/N=C(\C(=O)NC1C(=O)N2C(C(=O)[O-])=C(C[N+]3(C)CCCC3)CSC12)c1csc(N)n1 (stereo unspecified) | 53.1%
4 | CCC(=O)NCCC1CCc2ccc3c(c21)CCO3 (stereo unspecified) | -20.8%
5 | CC1CCC2(C(=O)O)CCC3(C)C(=CCC4C5(C)CC(O)C(O)C(C)(CO)C5C(O)CC43C)C2C1C (stereo unspecified) | 31%
6 | CC12CC3(O)OC(O1)C1(COC(=O)c4ccccc4)C3CC21OC1OC(CO)C(O)C(O)C1O (stereo unspecified) | -50%
7 | CCCOC(C(=O)OC1CCN(C)CC1)(c1ccccc1)c1ccccc1 | 26.4%
8 | CN(CCOc1ccc(CC2SC(=O)NC2=O)cc1)c1ccccn1 (stereo unspecified) | -61%
9 | Cc1ccc(Nc2nccc(N(C)c3ccc4c(C)n(C)nc4c3)n2)cc1S(N)(=O)=O | -1.27%
10 | CCC1=CC2CN(C1)Cc1c([nH]c3ccccc13)C(C(=O)OC)(c1cc3c(cc1OC)N(C)C1C(O)(C(=O)OC)C(OC(C)=O)C4(CC)C=CCN5CCC31C54)C2 (stereo unspecified) | 27%
11 | CC1=NN(c2ccccc2)C(=O)C1 | 48.4%
12 | CCC(C(=O)O)c1ccc(N2Cc3ccccc3C2=O)cc1 (stereo unspecified) | 26.9%
13 | NS(=O)(=O)Cc1noc2ccccc12 | 18.2%
14 | CC(=O)NC(CS)C(=O)O (stereo unspecified) | 5.01%
15 | NC(=O)OCC(COC(N)=O)c1ccccc1 | -8.84%
16 | CC(C)COc1ccc(CNC(=O)N(Cc2ccc(F)cc2)C2CCN(C)CC2)cc1 | -91.6%

From PubChem BioAssay AID2061166 (Soto Lab, Mitchell Center for Alzheimers Disease and …, 2025)
